Assay results as given in PubChem BioAssay AID1578 (Sanford-Burnham Center for Chemical Genomics, 2009).
Values joined by “and” are separate entries in the source; they are usually repeats but may differ in a detail not shown here. Identical values can stand only once. About 3,000 (1%) of roughly 290,000 compounds were called active. Cut-off read from the data, not from the text of the source: active = inhibition mostly above about 36% (no sharp cut-off); inactive = mostly below about 34%. Many of the other results were omitted from the sample, so actives are more common in it than they were.

Test: NOD1 signaling inhibitors, primary screen, cell-based, luminescence, uHTS (AID 1578);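 note: HEK-293T reporter cells stimulated with the NOD1 agonist gamma-tri-DAP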
Conditions: NOD1-driven NF-kB luciferase reporter cells, at 4 µM, stronger effect = higher value

inhibition, inactive:
CCOC(=O)COn1c(=O)c(-c2ccccc2)[n+]([O-])c2ccccc21 0.2%
CCCC(c1nnnn1Cc1cccs1)N1CCN(C2CCCC2)CC1 (stereo unspecified) -49.9%
O=C(OCCN=C1NS(=O)(=O)c2ccccc21)c1ccccc1F 31.5%
COC(=O)c1ccc(-n2cncn2)c([N+](=O)[O-])c1 -23.5%
O=C(Nc1nc2ccccc2s1)c1ccc([N+](=O)[O-])o1 6.5%
COc1ccc(NC(=O)CSc2nnc(Cc3cccn3C)n2-c2ccc(OC)cc2)cc1 0.1%
CCOC(=O)C1CCN(C(=O)CCCn2nc(C)c3c(C)n(-c4ccc(C)cc4)nc3c2=O)CC1 -4.8%
CCc1nc(SCc2ccccc2C#N)n[nH]1 -30.4%
O=C(Nc1ccc(S(=O)(=O)N2CCCC2)cc1)c1ccc(CN2CCOCC2)cc1 44.6%
ON1C(c2ccc(Cl)cc2Cl)N(O)[C@H]2CCCC[C@H]21 (stereo partly specified) -8.4%
CCCC(=O)NC(=S)Nc1cccc(Cl)c1N1CCCCC1 -26.4%
CCc1nnc(NC(=O)CCC(=O)NC2CCCc3ccccc32)s1 (stereo unspecified) -15.7%
COc1cc(CCNC(=O)c2ccccc2NC(=O)C2=C(C)OCCS2)cc(OC)c1OC 17.9%
Cc1cccc(OCC(=O)Nc2nc3ccc([N+](=O)[O-])cc3s2)c1 55.9%
CCC(CC)c1nnc(NC(=O)c2ccc(N3CCCC3=O)cc2)s1 -14.4%
NC(=O)c1ccc(C(=O)N/N=C/c2cccc(Oc3ccccc3)c2)cc1 -28.7%
COc1ccc(OC)c2c1sc(=NC(=O)c1cccc(N3C(=O)CCC3=O)c1)n2C -1.9%
Cc1ccc(C)n1-n1c(C)nc2sc(-c3ccccc3)cc2c1=O -14.6%
Cn1c(=O)c([N+](=O)[O-])c(Cl)c2ccccc21 -31.4%
O=C1C(C=Nc2ccccc2O)=C(O)c2ccccc21 -64.5%
COc1cccc(C2CC(c3cccs3)=NN2S(C)(=O)=O)c1OC (stereo unspecified) -30.3%
COc1ccc(OCc2nnc(SCC(=O)NC3CCCCC3)o2)cc1 -22.6%
O=C(CCN1CCCCO1)N1CCCC(N2CCN(c3ccc(F)cc3)CC2)C1 (stereo unspecified) -8.6%
Cc1ccc(Cn2nnc3c(=O)n(Cc4cc(C)ccc4C)cnc32)cc1 -9.7%
CCCC(C)NC(=O)c1cc(Cl)ccc1OC (stereo unspecified) -0.3%
COc1cc(O)c(C(=O)/C=C/c2ccccc2)c(OC)c1 1.3%
CC(C)(C)OC(=O)NC(Cc1ccccc1)C(=O)N1CCC(C(=O)NCC(=O)Nc2ccc(F)cc2)CC1 (stereo unspecified) -18%
NC(=O)COc1ccc(/C=N\NC(=O)c2ccc(-c3ccccc3)cc2)cc1 2.5%
CC(=O)Nc1ccc(Br)c2ccccc12 -4.6%
O=C(Nc1nc2ccc(S(=O)(=O)N3CCCC3)cc2s1)c1ccccn1 -16.1%
COc1ccc(-c2nnc(SCC(=O)N3c4ccccc4Sc4ccccc43)o2)cc1 -16.3%
CCOCCCNC(=S)NNC(=O)CCn1nc(C)c(Br)c1C -19.5%
Cc1cccc(-n2ncc3c(N(C)Cc4ccccc4)ncnc32)c1 2.1%
CCCOc1ccc2cc(-c3ccccn3)c(=O)oc2c1 41.1%
CCOC(CNc1cc(C)nc2c(-c3ccccc3OC)c(C)nn12)OCC -6.1%
O=C(Nc1ccc(Oc2ccc(Cl)cc2)c(Cl)c1)c1cc(I)cc(I)c1O -14.3%
CC(C)CCNC(=O)c1nn(Cc2ccccc2)c(=O)c2ccccc12 -6.4%
CCCCC(=O)N/N=C/c1ccc(Sc2cccc3cccnc23)o1 -12.8%
O=c1cc(O)n(-c2ccccc2F)c(=S)[nH]1 0%
CC1=NN(c2nc(-c3ccc(Cl)cc3)cs2)C(=O)C1 46.6%
Cc1ccccc1C(=O)Nc1ccccn1 -7.2%
Cc1[nH]c2ccccc2c1C(=O)C(=O)NCc1cccs1 -20.5%
Cc1cc(Cl)ccc1OCC(=O)NCCCCc1ccccc1 -5.1%
CCCn1c(N)c(N(CCOC)C(=O)/C=C/c2cccc(Cl)c2)c(=O)[nH]c1=O -16.5%
CCN1CCc2c(OCc3ccc(C)cc3)cccc2C1=O 2.6%
COC(=O)c1cc(CSc2ncnc3sccc23)oc1C -1.8%
Cc1cc(C)c(C(=O)COC(=O)CCNS(=O)(=O)c2c(Cl)cccc2Cl)cc1C -13.2%
COc1ccc(-c2ccc(SC)nn2)cc1 -8.7%
CC(=O)[C@H]1CC[C@H]2[C@@H]3CCC4=CC(=O)CC[C@]4(C)[C@H]3CC[C@]12C 5.4% and -4.1%
O=C(NCC1CCCO1)c1ccc(S(=O)(=O)N2CCC(c3nc4ccc(Cl)cc4[nH]3)CC2)cc1 (stereo unspecified) -25.9%
COc1ccc(OC)c(-n2c(-c3cccc(C)c3)n[nH]c2=S)c1 -42.7%
CCOC(=O)CNC(=O)CSc1nnc(NC(=O)c2ccccc2Cl)s1 -7.6%
CC1CN(C(=O)CCNC(=O)c2ccc(Cl)cc2)CC(C)O1 (stereo unspecified) -15.6%
O=c1nc(SCc2cccc(C(F)(F)F)c2)nc2ccccn12 -17.7%
Nc1nc(NCC(=O)O)nc(NCc2ccccc2)c1[N+](=O)[O-] -13.3%
Cc1n[nH]c(C)c1CCNCc1ccc(OCC(O)CN2CCCCC2)cc1 (stereo unspecified) -21.7%
CCOC(=O)c1c(C)oc2c1C(=O)c1ccccc1C2=O -38.5%
CC(=O)c1cccc(NC(=O)Nc2ccc(C(=O)N3CCOCC3)cc2)c1 5.9%
COc1ccc(C(=O)Oc2cccc(Nc3ncnc4ccccc34)c2)cc1OC 29.6%
Nc1c(Cl)ncnc1N/N=C/c1ccc(O)cc1 -9%
Cc1ccc2cccc(N)c2n1 -43.8%
C=CCOc1ccccc1CNc1cccc(F)c1 2.1%
CN(Cc1ccccc1)S(=O)(=O)c1ccc2c(c1)CCC(=O)N2 -21.5%
C/C(O)=c1/ccc2cccc3nc(C)nc1c23 -3.6%
COc1cccc(NC(=O)Nc2nc(SC(C)(C)C)ns2)c1 40.2%
O=C(N/N=C/c1ccc(O)cc1O)c1ccc(NC(=O)C2CCCCC2)cc1 -73.3%
CCn1c(SCC(=O)Nc2nc(C)c(C)s2)nnc1-c1ccco1 4.8%
Cc1cccc(-n2c(SCc3cc(=O)n4c(C)cccc4n3)nc3[nH]ncc3c2=O)c1 -6.2%
C(=N\n1c2ccccc2c2ccccc21)/c1ccccc1 6.6%
NC1=NC(=O)/C(=C/c2cccc(F)c2)S1 -12%
C=C1CCC[C@]2(C)C[C@H]3OC(=O)C(CN4CC(C)OC(C)C4)[C@H]3C[C@@H]12 (stereo partly specified) -4.7%
C=C1CCC[C@]2(C)C[C@H]3OC(=O)C(CN4CCOCC4)[C@H]3C[C@@H]12 (stereo partly specified) 2.5%
CCC(CC)C(=O)N1c2ccc(F)cc2CCC1C (stereo unspecified) 8%
CCOc1ccc(NC(=O)c2cnsn2)cc1 -6.3%
CCCOc1c(Br)cc(/C=N/O)cc1OC 6%
CC1(C)CC(=O)C=C(Nc2cc(-c3ccccc3)[nH]n2)C1 -25.9%

inhibition, active:
O=C(O)Cc1sc(-c2ccccc2Cl)nc1-c1ccccc1 44%
Cc1nn(Cc2c(Cl)cccc2Cl)c(C)c1NC(=O)/C=C/c1cnn(C)c1C 99%
N#CCCN(C(=O)CCl)c1cccc(Cl)c1 58%
CCOC(=O)C(=Cc1ccc(Br)cc1)C(=O)OCC 36.2%
Cc1ccc(C(C)C)c(OCC(=O)Nc2cccc(S(=O)(=O)NC3=NCCCCC3)c2)c1 53.3%
CCn1cc(C(=O)NCc2ccc3c(c2)OCO3)c(=O)c2cc(F)c(N3CCN(C(=O)c4ccco4)CC3)cc21 82.7%
CC1CCc2nc(NC(=O)c3ccco3)sc2C1 (stereo unspecified) 42.5%
Fc1ccccc1COc1ccc(Br)cc1CNCc1ccncc1 72.9%
CC(C)(C)c1nnc(N/N=C/c2cc(Br)ccc2O)n(N)c1=O 68.7%
OCCN1CCN(CC(O)COCCOc2ccc(Br)cc2)CC1 (stereo unspecified) 62.2%
N#C/C(=C(/O)c1ccc([N+](=O)[O-])s1)c1nc2ccccc2[nH]1 71.6%
O=C(Nc1ncc([N+](=O)[O-])s1)c1ccc2c(c1)OCO2 69%
N#C/C(=C(/O)c1ccc(-c2cccc([N+](=O)[O-])c2)o1)c1nc2ccccc2s1 101%
COCCn1c(C)cc(C2=NNC(=NC3CC3)SC2)c1C 107%
C=C1CCC[C@]2(C)C[C@H]3OC(=O)C(CN4CCCCC4CO)[C@H]3CC12 (stereo partly specified) 80.3%
